About 83,000 compounds went through this panel and 20% of them were active in at least one assay; those are over-represented in the sample as a whole.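 48-hour exposure, single concentration, 96-well plates; percent growth endpoint where 0 means no net growth. Active: below 10.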 Unmarked numbers belong to inactive results. Calls of active or inactive are those of the source.
Key:
Assay in all cases: NCI-60 one-dose screen, 48 h (100 = growth as untreated, 0 = no growth, -100 = all killed)
Conditions in all cases: 10 µM unless noted
[1] = system: SK-MEL-2 melanoma
[2] = system: EKVX NSCLC
[3] = system: SN12C renal
[4] = system: UO-31 renal
[5] = system: TK-10 renal
[6] = system: ACHN renal
[7] = system: CAKI-1 renal
[8] = system: A498 renal
[9] = system: CCRF-CEM leukemia
[10] = system: MOLT-4 leukemia

| SMILES | growth [1] | growth [2] | growth [3] | growth [4] | growth [5] | growth [6] | growth [7] | growth [8] | growth [9] | growth [10] |
| --- | --- | --- | --- | --- | --- | --- | --- | --- | --- | --- |
| CCCCN(CCC#N)C(N)=O | 104% | 101% | 106% | 98.4% | 98.9% | 97.7% | 82.7% | 89.6% | 96.7% | 107% |
| COc1ccc(/C(C)=C(\c2ccc(Cl)cc2)c2ccc(OCCCN(C)C)cc2)cc1 | 90.4% | 88.6% | 79.9% | 64.5% | 94.7% | 91.9% | 67.1% | 93.4% | 53.1% | 55.8% |
| COc1ccc(/C=C/C(=O)c2ccc(-n3cc(CN4CCN(c5cc6c(cc5F)c(=O)c(C(=O)O)cn6C5CC5)CC4)nn3)cc2)cc1 | 97% | 96.6% | 32.6% | 54.9% | 104% | 85% | 67.8% | 68.2% | 44% | 64.2% |
| O=[N+]([O-])c1ccc(N/N=C\c2cc(Cl)ccc2O)nc1 | 44.3% | 31% | 39.3% | 8.96% (active) | 107% | 17.6% | -14.1% (active) | 106% | 19.1% | 13.8% |
| O=C1c2ccccc2-c2c1c1ccncc1c(=O)n2CCCn1ccnc1 | 103% | 96.8% | 49.1% | 19.1% | 82.6% | 0.133% (active) | 49.9% | 80.9% | 18.5% | -12.7% (active) |
| Nc1ncc(-c2ccc3ncnc(N4CCc5cc(F)c(Cl)cc54)c3c2)cn1 | 66.7% | 15.7% | 26% | 14.4% | 21.8% | 20.5% | 15.7% | -29.5% (active) | 22% | 17.3% |
| N#Cc1c(-c2ccc(Cl)cc2)nc(NN=Cc2cccc(Cl)c2)nc1N1CCOCC1 | 96.5% | 77.7% | 91.8% | 53.5% | 106% | 74.3% | 67.4% | 42.2% | 72.5% | 53.3% |
| O=C(/C=C/c1cccc([N+](=O)[O-])c1)c1ccc(Nc2nc(Nc3ccc(F)cc3)nc(Nc3ccc(Cl)cc3)n2)cc1 | 70% | 79.5% | 88.3% | 79.8% | 141% | 92% | 91.4% | 110% | 43.6% | 3.89% (active) |
| CCOC(=O)c1ccc2c(c1)[n+](=O)c(C(C)=O)c(C(F)(F)F)n2[O-] | 12.1% | 29.1% | 4.58% (active) | 27.4% | 40.9% | 5.29% (active) | 40% | 12.5% | -18.1% (active) | -56.4% (active) |
| O=C(NC1CCCCCC1)c1ccc2c(=O)n3c(nc2c1)CCCCC3 | 112% | 107% | 97.8% | 99.8% | 104% | 108% | 108% | 99.5% | 98.8% | 128% |
| COc1cc(CNC(=O)CCCC/C=C/C(C)C)ccc1OCc1cn(-c2cccc([N+](=O)[O-])c2)nn1 | 88.4% | 95.1% | 89.5% | 74.7% | 105% | 81.7% | 79% | 78.9% | 90.2% | 86.6% |
| C=C(C)[C@@H]1CCC[C@]2(C(=O)OC)CC[C@]3(C)[C@@H](CC[C@@H]4[C@@]5(C)CCCNC(C)(C)[C@@H]5CC[C@]43C)[C@@H]12 | 94% | 88.2% | 92.1% | 57.7% | 90.4% | 88.2% | 73.3% | 106% | 84% | 76.9% |
| O=C1/C(=C/c2ccc(-c3ccc(Cl)cc3)o2)SC(=S)N1CCc1ccc(O)cc1 | 58.5% | 80.5% | 63% | 28.5% | 51.1% | 65.3% | 20.4% | 58.9% | 13.5% | 15.3% |
| CC(=O)OCCOc1cc(Cl)c(Cl)cc1Cl | 89.9% | 78.4% | 102% | 89.1% | 106% | 103% | 96.5% | 82.8% | -63.4% (active) | 107% |
| COc1cc2c(c(OC)c1OC)CCC(c1cccc(C(=O)Nc3ccc([N+](=O)[O-])cc3)c1)O2 (stereo not given) | 43% | 55.4% | 51.1% | 29.3% | 57.8% | 40.7% | 50.5% | 25.5% | 15.1% | 4.06% (active) |
| COc1cccc(-c2cc(-c3ccc(Nc4nc(Nc5ccc(Cl)cc5)nc(Nc5ccc(Cl)cc5)n4)cc3)nc(N)c2C#N)c1 | 37.7% | 34.3% | 79% | -66.8% (active) | -53.4% (active) | 33.1% | 37.3% | 80.5% | 5.11% (active) | 7.5% (active) |
| Cc1ccc2nc(/C=C/c3ccc(N(C)C)cc3)cc(C)c2c1 | 34.8% | 52.4% | 35.6% | 33.5% | 43.8% | 32.9% | 18.2% | 27.2% | 17.1% | 40% |
| Cc1ccc(S(=O)(=O)N(CCC(=O)O)c2ccccc2)cc1 | 109% | 108% | 109% | 106% | 119% | 106% | 93.9% | 81.3% | 94.4% | 106% |
| O=c1n(C2OC(CO)C(O)C2O)ccc2nccn12 (stereo not given) | 126% | 108% | 107% | 99.8% | 122% | 104% | 102% | 95.8% | 99.5% | 97.9% |
| CN1CCN(c2ccc(Nc3ncc4[nH]c(=O)n(Cc5ccccc5N)c4n3)cc2)CC1 | 104% | 102% | 86.5% | 62.5% | 86.4% | 89.9% | 66.4% | 66.4% | 96.4% | 93.4% |
| Oc1c(Cl)cc(Cl)c2ccc(CN3CCNCC3)nc12 | 66.8% | 48.7% | 42.8% | 3.7% (active) | 56.3% | 31.1% | 21.8% | 63.3% | 36.1% | 39.7% |
| NC(=N\N=C/c1ccc(Cl)cc1Cl)/C(N)=N\N=C/c1ccc(Cl)cc1Cl | 63.7% | 77.3% | 67.7% | 49.8% | 29.7% | 17.4% | 69.9% | -2.93% (active) | 3.15% (active) | 96.6% |
| CCOC(=O)/C=C1\S/C(=N\Nc2cc(=O)[nH]c3ccc(OC)cc23)N(c2ccccc2)C1=O | 106% | 106% | 96.8% | 82.4% | 117% | 96.8% | 88.5% | 112% | 65.1% | 95.4% |
| CS(=O)(=O)c1ccc(/C(=N/NC(N)=S)c2ccc(F)cc2)cc1 | 112% | 92.5% | 96.5% | 71.1% | 115% | 100% | 94.7% | 82.2% | 92.9% | 103% |
| CN1CCN(Cc2ccc(NC(=O)c3cncc(C#Cc4cnc(N)c5ccc(C#N)cc45)c3)cc2C(F)(F)F)CC1 | -62% (active) | 43.4% | -81.1% (active) | -78.4% (active) | -2.47% (active) | -92.5% (active) | -51.5% (active) | -29.8% (active) | 3.96% (active) | 2.26% (active) |
| CN(C)CCOc1ccc(/C(=C(/CCCCCCCCCC[P+](c2ccccc2)(c2ccccc2)c2ccccc2)c2ccccc2)c2ccccc2)cc1 | -75.9% (active) | -86.1% (active) | -86.2% (active) | -90.3% (active) | -82.7% (active) | -95.8% (active) | -93.2% (active) | -92.9% (active) | -56% (active) | -60% (active) |

Source: PubChem BioAssay (NCI)
